Laboratory results: PubChem BioAssay (NCATS)
Results filed as inconclusive are left out. Active and inactive are the calls of the source. The call rests on the fitted dose curve; in most records, active means well fitted curve in the direction sought with a large enough effect; inconclusive means small, poorly fitted or top-dose-only effect, or another doubt; inactive means no such curve, though single readings can be large; an effect the other way counts as inactive or inconclusive.

How the values were obtained:
[1] = system: MKL-1; assay: qHTS assay to identify novel small-molecules to repurpose for Merkel cell carcinoma treatment (AID 1296009); settings: MCC and control cell lines, CellTiter-Glo viability, 72 h; series mostly up to 46 µM; further: nearly all actives have a fitted effect of over 60% in size; further: potency means the concentration at half of the fitted maximal effect
In short: (§1)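 CellTiter-Glo luminescence after 72 hr compound exposure at 37 degree celsius gave cell viability. Libraries NPC and MIPE were run as 8- and 11-point dose responses; RLUs normalized to DMSO (negative) and no-cell (cytotoxicity) controls.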

[2] = system: MKL-2; assay: as above; settings: MCC and control cell lines, CellTiter-Glo viability, 72 h; series mostly up to 46 µM
In short: as §1

[3] = system: NIH3T3; assay: as above; settings: MCC and control cell lines, CellTiter-Glo viability, 72 h; at 44.8 µM (top of the series) unless noted
In short: as §1

[4] = system: UISO; assay: as above; settings: MCC and control cell lines, CellTiter-Glo viability, 72 h; series mostly up to 46 µM
In short: as §1

[5] = system: WaGa; assay: as above; settings: MCC and control cell lines, CellTiter-Glo viability, 72 h; series mostly up to 46 µM
In short: as §1

[6] = system: C33A; assay: Primary qHTS to identify gynecologic anti-cancer compounds using libraries of approved drugs and bioactive compounds (AID 1345084); settings: Gynecologic cancer cell panel viability, ATPlite luminescence, 48 h; series mostly up to 57.5 µM; further: nearly all actives have a fitted effect of over 55% in size
In short: (§2)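 Luminescence from the ATPlite ATP-monitoring reagent indicates viable cell number; lower signal means cytotoxicity. Cells received compound 16 h after seeding and were exposed for 48 h across five concentrations.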

[7] = system: CAOV3; assay: as above; settings: Gynecologic cancer cell panel viability, ATPlite luminescence, 48 h; series mostly up to 57.5 µM
In short: as §2

[8] = system: CASKI; assay: as above; settings: Gynecologic cancer cell panel viability, ATPlite luminescence, 48 h; series mostly up to 57.5 µM
In short: as §2

[9] = system: Es-2; assay: as above; settings: Gynecologic cancer cell panel viability, ATPlite luminescence, 48 h; series mostly up to 57.5 µM
In short: as §2

[10] = system: HeLa; assay: as above; settings: Gynecologic cancer cell panel viability, ATPlite luminescence, 48 h; series mostly up to 57.5 µM
In short: as §2

Measured: Potency

CCCCN(CCCC)C(C(N)=O)c1ccc(OC)cc1 (stereo not given)
inactive: all assays above

O=C1NC(c2ccccc2)(c2ccccc2)C(=O)N1COP(=O)(O)O
inactive: all assays above

NC(=O)COCCN1CCN(C(c2ccccc2)c2ccc(Cl)cc2)CC1 (stereo not given)
inactive: all assays above

COc1cc(S(N)(=O)=O)cc(C(=O)O)c1OC
inactive: all assays above

COc1ccc(CCC(C)=O)cc1
inactive: all assays above

OCc1cccnc1
inactive: all assays above

COc1ccccc1OCC1CNC(=O)O1 (stereo not given)
inactive: all assays above

O=C(OCC(COC(=O)c1cccnc1)(COC(=O)c1cccnc1)COC(=O)c1cccnc1)c1cccnc1
inactive: all assays above

NS(=O)(=O)c1ccc(N2CCCCS2(=O)=O)cc1
inactive: all assays above

CCOC(=O)C(=O)CCCCCCl
inactive: all assays above

CSCC[C@H](NC(=O)[C@H](Cc1c[nH]c2ccccc12)NC(=O)CCNC(=O)OC(C)(C)C)C(=O)N[C@@H](CC(=O)O)C(=O)N[C@@H](Cc1ccccc1)C(N)=O
inactive: all assays above

CC(=O)OCC(=O)[C@@]1(O)[C@H](OC(C)=O)C[C@H]2[C@@H]3CCC4=CC(=O)C=C[C@]4(C)[C@@]3(F)[C@@H](O)C[C@@]21C
inactive: all assays above

COC(=O)/C=C(/C)N
inactive: all assays above

C#CC(C)(CC)OC(=O)c1ccccc1C(=O)O (stereo not given)
inactive: all assays above

COc1cc(OC)nc(O[C@H](C(=O)O)C(OC)(c2ccccc2)c2ccccc2)n1
inactive: all assays above

CC(C)=CCC/C(C)=C/CC/C(C)=C/CCC(=O)OC/C=C(\C)CCC=C(C)C
inactive: all assays above

COC(=O)c1cc(Cl)ccc1OC
inactive: all assays above

CCCc1ncc(C(=O)O)s1
inactive: all assays above

Cc1ccc(C(C)OC(=O)C2(C)CCC(C(=O)O)C2(C)C)cc1 (stereo not given)
inactive: all assays above

CCCCOC(=O)CCCCCCCCC(=O)OCCCC
inactive: all assays above

CC(=O)OC[C@H]1O[C@@H](OC(C)=O)[C@H](OC(C)=O)[C@@H]1OC(C)=O
inactive: all assays above

CC(C)(C)NCC(O)COc1ccccc1OCC1CCCO1 (stereo not given)
inactive: all assays above

Cn1c(=O)c2c(ncn2CC(=O)O)n(C)c1=O
inactive: all assays above

O=C(C1CCCCC1)N1CC(=O)N2CCCc3ccccc3C2C1 (stereo not given)
inactive: all assays above

COc1ccc2nc(SCc3ncc(C)c(OC)c3C)[nH]c2c1
inactive: all assays above

CN1C(=O)CC(C)(c2ccccc2)C1=O (stereo not given)
inactive: all assays above

c1ccc2c(c1)CCc1ccccc1N2
inactive: all assays above

O=C(O)c1cn(C2CC2)c2cc(Cl)c(F)cc2c1=O
inactive: all assays above

CCS(=O)(=O)c1ccc(OC)c(C(=O)OC)c1
inactive: all assays above

CCC(CN)=C(c1ccccc1)c1ccccc1
inactive: all assays above

C[C@]12CCC(=O)C=C1CC[C@@H]1[C@@H]2[C@@H](O)C[C@@]2(C)[C@H]1CC[C@]2(O)C(=O)COC(=O)CCC(=O)O
inactive: all assays above

COC(=O)c1cc(Cl)c(NC(C)=O)cc1OC
inactive: all assays above

CCOC(=O)OCC/C(SC(=O)OCC)=C(\C)N(C=O)Cc1cnc(C)nc1N
inactive: all assays above

Cc1cccc(C)c1NC(=O)c1ccc(N)cc1
inactive: all assays above

O=C(Nc1ccc(S(=O)(=O)N2CCOCC2)cc1)c1cc(Cl)ccc1NS(=O)(=O)c1ccc(Cl)s1
not listed: [6] | [7]
inactive: all other assays above

Cc1nc(C2CCCCC2)c(-c2ccc(S(N)(=O)=O)c(F)c2)o1
not listed: [3]
inactive: all other assays above

Nc1c[n+](N2CCOCC2)no1
not listed: [7]
inactive: all other assays above

O=C(CCCCCCCCC#CI)Oc1ccccc1
active: [1] 13.3 µM | [2] 9.44 µM | [5] 11.9 µM
not listed: [3]
inactive: all other assays above

C/C(=N/NC(=O)c1ccncc1)C(=O)O
not listed: [3]
inactive: all other assays above

[O-][n+]1cccc(/C(Cl)=N/OC[C@@H](O)CN2CCCCC2)c1
not listed: [3]
inactive: all other assays above

C[C@H]1C[C@H]2[C@@H]3CCC4=CC(=O)C=C[C@]4(C)[C@H]3C(=O)C[C@]2(C)[C@@]1(O)C(=O)CO
not listed: [7]
inactive: all other assays above

Cc1cc(CCCOc2c(C)cc(-c3noc(C(F)(F)F)n3)cc2C)on1
not listed: [5]
inactive: all other assays above

CC(=O)OCC(=O)Nc1cc(C#N)cc(NC(=O)COC(C)=O)c1Cl
not listed: [3]
inactive: all other assays above

NC(=O)NS(=O)(=O)c1ccc(Cl)cc1
not listed: [3]
inactive: all other assays above

OC1(c2ccccc2)CCNCC1
inactive: all assays above

CCC1(c2cnc[nH]2)Cc2ccccc2C1
not listed: [7]
inactive: all other assays above

CCOC(=O)O[C@]1(C(=O)OCCl)CC[C@H]2[C@@H]3CCC4=CC(=O)C=C[C@]4(C)[C@H]3[C@@H](O)C[C@@]21C
not listed: [7]
inactive: all other assays above

Cc1c(C)c2c(c(C)c1OC(=O)CCC(=O)OCCO)CC[C@@](C)(CCC[C@H](C)CCC[C@H](C)CCCC(C)C)O2
inactive: [1] | [2] | [4] | [5]

CC(=O)N1CCN(c2ccc(O)cc2)CC1
active: [1] 8.41 µM | [2] 7.5 µM | [5] 23.7 µM
not listed: [4] | [7]
inactive: all other assays above

Clc1ccc2c(c1)Nc1ccccc1S2
not listed: [4]
inactive: all other assays above

CCCOc1ccc2c(c1)CC[C@@H]1[C@@H]2CC[C@]2(C)C(OC)CC[C@@H]12 (stereo not given in full)
not listed: [3]
inactive: all other assays above

CCCc1c2oc(C(=O)O)cc(=O)c2cc2c(=O)cc(C(=O)O)n(CC)c12
not listed: [7]
inactive: all other assays above

Nc1ncnc2c1ncn2Cc1c(F)cccc1Cl
not listed: [7]
inactive: all other assays above

OCCOCCN1CCN(C(c2ccccc2)c2ccc(Cl)cc2)CC1 (stereo not given)
not listed: [5]
inactive: all other assays above

COC(=O)CCCCC(CCSS/C(CCO)=C(\C)N(C=O)Cc1cnc(C)nc1N)SC(C)=O (stereo not given)
not listed: [7]
inactive: all other assays above

C/C(=C1\CCOC(=O)S1)N(C=O)Cc1cnc(C)nc1N
not listed: [3]
inactive: all other assays above

COc1ccc2c(c1)CCCC2=O
not listed: [7]
inactive: all other assays above

CCCCC(O)/C=C(C)/C=C/C=C/C(=O)N1CCCC1=O (stereo not given)
inactive: all assays above

Cc1nc([N+](=O)[O-])cn1-c1ccc([N+](=O)[O-])cc1
not listed: [7]
inactive: all other assays above

CC(C)C(C)(C)C(C)(C)C(C)(C)S
not listed: [3]
inactive: all other assays above

O=C1CCCc2c(O)cccc21
not listed: [3] | [10]
inactive: all other assays above

NCC(=O)O
not listed: [3]
inactive: all other assays above

COC(=O)/C=C\C(=O)OC
not listed: [7]
inactive: all other assays above

CCC(=O)Oc1ccc2c(c1)CC[C@@H]1[C@@H]2CC[C@@]2(C)[C@H]1C[C@@H](OC(=O)CC)[C@@H]2OC(=O)CC
not listed: [5]
inactive: all other assays above

Cc1oc(=O)oc1COC(=O)[C@@H]1N2C(=O)[C@@H](NC(=O)[C@H](N)c3ccccc3)[C@H]2SC1(C)C
not listed: [3]
inactive: all other assays above

CC(C)(C)c1ccc(O)c(O)c1
active: [1] 6.86 µM | [2] 6.11 µM | [4] 15.4 µM | [5] 10.9 µM

Nc1ccc([N+](=O)[O-])c(C(F)(F)F)c1
not listed: [3]
inactive: all other assays above

Cc1ccc2c(Cl)cc(Cl)c(O)c2n1
not listed: [3]
inactive: all other assays above

CC(C)CCCC(C)NCCC(C)C (stereo not given)
not listed: [8]
inactive: all other assays above

Cc1cc(=O)oc2cc(O[C@@H]3SC[C@@H](O)[C@H](O)[C@H]3O)ccc12
not listed: [7]
inactive: all other assays above

NS(=O)(=O)c1cc(C(=O)NN2C[C@H]3[C@H]4CCC(C4)[C@H]3C2)ccc1Cl
inactive: all assays above

O=C1CC2(CCCC2)CC(=O)N1
not listed: [7]
inactive: all other assays above

Nc1ccc(C(=O)N2CC3CC(CN(Cc4ccccc4)C3)C2)cc1
inactive: all assays above

Cc1cc(O)c(C)c(C)c1O
not listed: [4]
inactive: all other assays above

CN1Cc2cc(C(=O)N3CCC(C4CCNCC4)CC3)ccc2NC(CC(=O)O)C1=O (stereo not given)
not listed: [3]
inactive: all other assays above
